Common to all, as to assay: NCI-60 one-dose screen, 48 h (100 = growth as untreated, 0 = no growth, -100 = all killed)
Holding throughout (details): 10 µM unless noted

In assay [1] the test system is HCT-15 colon.
The test system of assay [2] is HT29 colon.
In assay [3] the test system is SNB-75 CNS.
The test system of assay [4] is SNB-19 CNS.
Assay [5] relates to U251 CNS.
Assay [6] deals with PC-3 prostate.
The test system of assay [7] is SK-MEL-5 melanoma.
The test system of assay [8] is UACC-62 melanoma.
In assay [9] the test system is LOX IMVI melanoma.
The subject of assay [10] is SK-MEL-28 melanoma.
The subject of assay [11] is SK-MEL-2 melanoma.
For assay [12], the system named is EKVX NSCLC.
The test system of assay [13] is SN12C renal.
Assay [14] deals with UO-31 renal.
The test system of assay [15] is TK-10 renal.
Assay [16] concerns ACHN renal.
Assay [17] deals with CAKI-1 renal.
The test system of assay [18] is A498 renal.
The subject of assay [19] is CCRF-CEM leukemia.
Assay [20] deals with MOLT-4 leukemia.

The structures appear in SMILES notation. The panel holds about 83,000 compounds, 20% with a hit somewhere; the sample as a whole holds those more often.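 The endpoint reported here, percent growth, reads 100 for growth as untreated, 0 for no net growth and -100 for all cells dead.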 Values without a mark were called inactive. The source made the active and inactive calls. The calls were made as follows: active = growth percent below 10; inactive = the rest.

On to `O=C(O)c1ccc(CO)o1`, for which the growth was 103% in assay [1]; 106% in assay [2]; 90.7% in assay [3]; 103% in [4]; 91.8% in [5]; 105% in assay [6]. The growth in assay [7] was 107%; in assay [8] it was 101%; in assay [9] it was 109%; in [10] it was 103%; in assay [11], 92.3%; in [12], 105%. The growth in [13] was 104%; in assay [14] it was 97.7%; in assay [15], 103%; in assay [16] it was 105%; in [17], 102%; in assay [18], 114%. The growth is 106% in assay [19] and 100% in [20].

For `N#Cc1c(N)nc2c(nnn2-c2cccc(Br)c2)c1N`, the growth is 104% in [1]; 102% in assay [2]; 97.6% in assay [3]; 95.9% in assay [4]; 93% in assay [5]; 91.6% in assay [6]. In addition, the growth in [7] is 96.4%; in [8], 95.6%; in assay [9], 102%; in assay [10], 117%; in assay [11], 103%; in assay [12], 43.6%. The growth in assay [13] is 93.4%; in assay [14], 72.8%; in [15], 119%; in [16] it was 99%; in assay [17] it was 98.1%; in assay [18] it was 105%. Also, the growth was 97.9% in assay [19] and 83.3% in assay [20].

As to `Cc1c(C(N)=O)sc2nc(C)n(/N=c3\scc(-c4ccccc4)n3Cc3ccccc3)c(=O)c12`, the growth in assay [1] is 14.9%; in assay [2] it was 79.5%; in assay [3], 54.8%; in assay [4], 29.4%; in assay [5], 7.76% (active); in assay [6], 1.97% (active). The growth in assay [7] is 7.44% (active); in [8], 27.7%; in [9] it was 20.6%; in assay [10], 48.2%; in [11] it was 10%; in assay [12], -6.97% (active). In addition, the growth is 47.7% in [13]; 4.13% (active) in assay [14]; 2.89% (active) in assay [15]; 7.27% (active) in assay [16]; -40.6% (active) in assay [17]; 0.708% (active) in assay [18]. Further, the growth in [19] is -12.2% (active); in assay [20] it was 12.1%.

As for `CS(=O)(=O)c1ccc(-c2[nH]c3ccc(F)cc3c2/C=N/NC(N)=S)cc1`, the growth was 20.4% in [1]; 3.14% (active) in [2]; 22.4% in assay [3]; 15.6% in assay [4]; 15.5% in assay [5]; 19.1% in assay [6]. Further, the growth in [7] was 17.3%; in [8], 14.7%; in assay [9], 30.1%; in assay [10], 39.5%; in assay [11], 27.4%; in assay [12], 31.8%. Further, the growth was 21% in assay [13]; 40.2% in assay [14]; 37.8% in [15]; 25.2% in [16]; 39.4% in [17]; 17% in [18]. For the same compound, the growth was 2.97% (active) in [19] and 11.7% in [20].

In the case of `COc1cc2oc3cc(C)oc(=O)c3c2cc1OC`, the growth in assay [1] was 91.9%; in assay [2], 91.5%; in assay [3] it was 103%; in assay [4], 86.8%; in [5] it was 102%; in [6], 98.4%. The growth in [7] is 95.1%; in [8], 90.9%; in [9] it was 103%; in assay [10], 115%; in assay [11], 97.2%; in assay [12], 102%. Moreover, the growth in assay [13] is 92.8%; in assay [14], 82.7%; in [15] it was 96.7%; in assay [16], 94%; in assay [17], 86.4%; in assay [18], 86.3%. Further, the growth in [19] was 112%; in assay [20], 95%.

In the case of `COc1cc2c(O)n(CCCn3ccnc3)c3c4cnc5cccc(c(=O)c3c2cc1OC)c54`, the growth is 95.2% in assay [1]; 33.8% in assay [2]; 52% in assay [3]; 33.8% in assay [4]; 14% in assay [5]; 28.2% in [6]. The growth in assay [7] is 24.9%; in [8], 15%; in [9] it was 3.76% (active); in assay [10] it was 79.6%; in assay [11] it was 71%; in [12] it was 49.6%. In addition, the growth in [13] was 19.2%; in assay [14] it was 64.7%; in assay [15] it was 92.7%; in assay [16], 27.2%; in assay [17] it was 66.4%; in [18], 21.5%. The growth is 11% in assay [19] and 4.13% (active) in assay [20].

Turning to `O=C(Nc1ccccc1)c1sc(-c2cccc(C(F)(F)F)c2)cc1O`, the growth in [1] is 69.5%; in [2], 93.7%; in assay [3], 78.5%; in [4], 69.6%; in assay [5], 51.6%; in assay [6], 81%. In addition, the growth in assay [7] was 18.4%; in [8] it was 23.3%; in assay [9], 86.4%; in assay [10], 53%; in [11], 33.4%; in assay [12] it was 81.5%. For the same compound, the growth in [13] is 83.7%; in assay [14], 77.6%; in [15], 96.5%; in assay [16], 79.5%; in [17] it was 74.6%; in [18], 51.2%. The growth is 87.4% in assay [19] and 87.7% in assay [20].

With `CCN(CC)CC(O)CNc1c2ccc(Cl)cc2nc2ccc(OC)cc12` (stereo not given), the growth is -6.56% (active) in assay [1]; -4.13% (active) in assay [2]; 58.4% in [3]; 57.3% in [4]; -28.3% (active) in assay [5]; 16.6% in [6]. The growth in assay [7] is -92.5% (active); in assay [8], 64.8%; in [9] it was -64.2% (active); in assay [10], -96.6% (active); in [11], -63.4% (active); in assay [12] it was 7.93% (active). The growth in assay [13] is 4.08% (active); in assay [14], -19.3% (active); in [15], -21.8% (active); in assay [16], 12.1%; in [17], -63.6% (active); in assay [18] it was 43.6%. Besides, the figures for the growth in assay [19] and in assay [20] were 0.913% (active) and 4.43% (active), respectively.

These data come from PubChem BioAssay (NCI).
